{"source": "ChEMBL document CHEMBL4513216", "about": "“Probing the Open Global Health Chemical Diversity Library for Multistage-Active Starting Points for Next-Generation Antimalarials” (ACS Infect Dis, 2020)", "note": "The whole screen tested about 65,000 compounds, of which about 2,100 (3.2%) showed an effect of 50% or more. The median lay at about -52%. Many of the other results were omitted from the sample, so strong results are more common in it than they were.", "data": [{"system": "Plasmodium falciparum", "test": "Screen against P. falciparum Asexual Blood Stage (ABS), at 5uM", "type": "functional, Dd2", "conditions": "tested at 5 uM", "units": {"INHIBITION": "%"}, "values": [{"smiles": "Cc1nc(COCc2cnc3n2CCN(C)C3C)cs1", "note": "(centres undefined)", "INHIBITION": -63.4}, {"smiles": "O=C(OCC1CCN(c2ccccc2)C1)c1cscn1", "note": "(centres undefined)", "INHIBITION": 0.13}, {"smiles": "COC(=O)c1cc(OCC2CCC2)cc(C(=O)N[C@@H](C)CO)c1", "INHIBITION": -90}, {"smiles": "CC(C)(C)NC(=O)Cn1c(=O)n(Cc2ccco2)c2ncccc21", "INHIBITION": -56.2}, {"smiles": "O=S(=O)(Cc1ccccc1CN1CC[C@H](CO)[C@H](O)C1)c1ccccc1", "INHIBITION": 16.9}, {"smiles": "COc1ncccc1CNC(=O)c1ccco1", "INHIBITION": -16.5}, {"smiles": "Cc1cc(CN(C)Cc2csc(-c3cccs3)n2)n[nH]1", "INHIBITION": -130}, {"smiles": "CCCNC(=O)c1sccc1N(C)S(=O)(=O)c1ccc(Cl)cc1", "INHIBITION": -84}, {"smiles": "Cc1cccc(CO[C@@H]2CO[C@@]3(CCN(S(=O)(=O)N(C)C)C3)C2)n1", "INHIBITION": -44.7}, {"smiles": "Cc1ccc(-c2cc(C(F)(F)F)nc(N3CCOCC3)n2)s1", "INHIBITION": -17.2}, {"smiles": "COCc1nc(N(C)CCSc2ccccc2)c2cnn(C)c2n1", "INHIBITION": -14.2}, {"smiles": "Cc1ccc2c(c1)CN(C(=O)c1cnc(C)cn1)C(CN(C)C)CO2", "note": "(centres undefined)", "INHIBITION": -86.1}, {"smiles": "O=S1(=O)NC(c2ccnc(N3CCOCC3)n2)=Nc2ccccc21", "INHIBITION": -15.8}, {"smiles": "Cc1c[nH]nc1C1CCCN1Cc1ccncc1", "note": "(centres undefined)", "INHIBITION": -8.01}, {"smiles": "N#Cc1ccc(N2CCCC3(CCN(c4cncnc4)C3=O)C2)nc1", "note": "(centres undefined)", "INHIBITION": -38.5}, {"smiles": "CN(C)CC1(O)CCN(C(=O)Cc2ccc3c(c2)CCC3)C1", "note": "(centres undefined)", "INHIBITION": -116}, {"smiles": "COc1ccc(CN2CCc3ncnc(C4CC4)c3CC2)cc1", "INHIBITION": -30.4}, {"smiles": "CN1CCCN(c2nc3c(cnn3C(C)(C)C)c(=O)[nH]2)CC1", "INHIBITION": -12.6}, {"smiles": "Cc1cccc(CN2CCc3nnc(Cn4cccc4)n3CC2)n1", "INHIBITION": 57.5}, {"smiles": "CN1CCCN(c2nc(C3CC3)ns2)CC1", "INHIBITION": -0.753}, {"smiles": "CC(Nc1ncnc2c1CCNCC2)c1nc2c(s1)CCCC2", "note": "(centres undefined)", "INHIBITION": 9.93}, {"smiles": "Cc1ccc(Br)cc1NC(=O)NC1CCC2(C1)OCCO2", "note": "(centres undefined)", "INHIBITION": -96.9}, {"smiles": "CCN1C(=O)CC(c2ccccc2)C12CCN(CC1CCOCC1)CC2", "note": "(centres undefined)", "INHIBITION": 50.3}, {"smiles": "Cc1cc(CN2CCN(C(=O)NC(C)c3cccnc3)CC2)no1", "note": "(centres undefined)", "INHIBITION": 49.7}, {"smiles": "CCOC(=O)C1CCN(C(=O)CN2CCCC2c2ccsc2)CC1", "note": "(centres undefined)", "INHIBITION": 50.9}, {"smiles": "COc1cc(C)sc1C(=O)NCCC(=O)N(C)Cc1ccccc1", "INHIBITION": 59.3}, {"smiles": "Cc1ccc2c(n1)N(CCN(C)C)CCN(Cc1c(C)noc1C)C2", "INHIBITION": 63.1}, {"smiles": "COCCO[C@H]1CCN(Cc2ccsc2)[C@H]1Cc1cccnc1", "INHIBITION": 14.6}, {"smiles": "CCC(CN1CCCC1)n1cncc1-c1cnn(-c2ccccc2)c1", "note": "(centres undefined)", "INHIBITION": 56.2}, {"smiles": "COC(=O)c1ccc(CNC(C)(C)c2ccccc2OC)o1", "INHIBITION": 1.74}, {"smiles": "O=C(O)c1nnn(-c2ccccc2)c1-c1ccncc1", "INHIBITION": -32.3}, {"smiles": "CN(Cc1ccco1)[C@@H]1CN(CC2CCOCC2)[C@@H]2CCCO[C@H]12", "INHIBITION": -0.241}, {"smiles": "COCCN1CCN(CCCS(=O)(=O)c2ccccc2)CC1C", "note": "(centres undefined)", "INHIBITION": -121}, {"smiles": "Cc1ncnc2c1CCN(S(=O)(=O)C1CC1)CC2", "INHIBITION": -47.1}, {"smiles": "CCC(=O)N1CCN(c2ncnc3c(C)nn(C)c23)CC1", "INHIBITION": -52.3}, {"smiles": "CC(=O)NCC(=O)N1CCC(C2CCN(Cc3ccc(Cl)cc3)C2)CC1", "note": "(centres undefined)", "INHIBITION": 5.47}, {"smiles": "CN(C)CCN(C)c1nc(CCc2ccccc2)nc2c1cnn2C", "INHIBITION": 51.9}, {"smiles": "O=C1NCC2CN(Cc3ccccc3OCc3ccccn3)CCN12", "note": "(centres undefined)", "INHIBITION": -16.2}, {"smiles": "Cc1ccc(OCC(O)CN2CCc3c(ncn3C3CC3)C2)cc1", "note": "(centres undefined)", "INHIBITION": -28.3}, {"smiles": "CN1CCO[C@@H]2CN(S(=O)(=O)c3ccccc3F)CC[C@@H]2C1", "INHIBITION": 50.3}, {"smiles": "CC(=O)N(Cc1noc(C)n1)C1CCN(CCOc2ccccc2)C1", "note": "(centres undefined)", "INHIBITION": -79.1}, {"smiles": "COc1cc(C)ccc1S(=O)(=O)N[C@H]1CN(C(C)=O)C[C@@H]1C1CC1", "INHIBITION": -120}, {"smiles": "Cn1cc(CNC2CCc3c(ccc(=O)n3Cc3cccnc3)C2)cn1", "note": "(centres undefined)", "INHIBITION": -48.3}, {"smiles": "Cc1nc(N2CCC3(CCOC3)C2)c2cc[nH]c2n1", "note": "(centres undefined)", "INHIBITION": -21.2}, {"smiles": "O=c1cc(N2CCCC2)cnn1CC(F)F", "INHIBITION": -88.9}, {"smiles": "COCC1CC2(CCN(CC3CC3)CC2)CN1Cc1csc(C)n1", "note": "(centres undefined)", "INHIBITION": 53.4}, {"smiles": "Cc1noc(C)c1CN1CCC(c2nc3cc(Cl)ccc3o2)CC1", "INHIBITION": 58.5}, {"smiles": "CN(C)C(=O)CN1C(=O)CCC12CCN(Cc1ccc(F)cc1)CC2", "INHIBITION": -99.9}, {"smiles": "CC(C)CCN1CCc2[nH]nc(C(=O)N3CC=CC3)c2C1", "INHIBITION": -95.1}, {"smiles": "Cc1cc(C(=O)N2CCNC(=O)C2)c(C)n1Cc1ccccn1", "INHIBITION": -68.6}, {"smiles": "N#Cc1ccc(C(=O)N2CCn3cc(CN4CCCCC4)nc3C2)cc1", "INHIBITION": -96.9}, {"smiles": "Cc1nc(CN2CCCC23CCN(c2nc4ccccc4s2)CC3)co1", "INHIBITION": 9.68}, {"smiles": "CCN(CC1CN(Cc2cccc(C#N)c2)CCO1)c1cccnn1", "note": "(centres undefined)", "INHIBITION": -83.6}, {"smiles": "CC(NC(=O)Nc1ccc(-c2csnn2)cc1)C(=O)NC(C)(C)C", "note": "(centres undefined)", "INHIBITION": -94.8}, {"smiles": "COc1cccc(-c2cc(CN)ccc2F)c1F", "INHIBITION": -77.3}, {"smiles": "CN1CC(c2ccccc2)CC2(CCN(C(=O)c3ccccc3)CC2)C1", "note": "(centres undefined)", "INHIBITION": 18.1}, {"smiles": "c1cnc(-c2noc(C3CN(Cc4ccc5c(c4)CCO5)C3)n2)cn1", "INHIBITION": 4.79}, {"smiles": "CS(=O)(=O)NCCCN1CCCC1c1cccc(Br)c1", "note": "(centres undefined)", "INHIBITION": 65.4}, {"smiles": "c1ccc(C2CCCN(Cc3cc4n(n3)CCNC4)CC2)cc1", "note": "(centres undefined)", "INHIBITION": 37.2}, {"smiles": "NCC(c1ccccc1)N1CCc2sccc2C1", "note": "(centres undefined)", "INHIBITION": 57.9}, {"smiles": "O=C(CCn1ccc2cc(Br)ccc21)NC[C@@H]1CCCN2CCCC[C@H]12", "INHIBITION": 67.1}, {"smiles": "COc1c(CNC2CCc3ccccc32)c(C)nn1C", "note": "(centres undefined)", "INHIBITION": 33.9}, {"smiles": "O[C@@H]1CN(c2noc(C3CC3)n2)CC[C@H]1c1ccc2ccccc2c1", "INHIBITION": -24.7}, {"smiles": "COc1ccccc1N1CC(NC(=O)c2cc(C(C)C)nn2C)CC1=O", "note": "(centres undefined)", "INHIBITION": -102}, {"smiles": "COCC(c1cccc(C(F)(F)F)c1)N(C)C(=O)c1cnccn1", "note": "(centres undefined)", "INHIBITION": 48.8}, {"smiles": "Cc1cccc(CN2CCC3(CCN(Cc4ccccn4)C3)C2=O)c1", "note": "(centres undefined)", "INHIBITION": 27.8}, {"smiles": "CC(C)c1n[nH]c(C2CN(C(=O)Cn3ccccc3=O)CCO2)n1", "note": "(centres undefined)", "INHIBITION": -40.5}, {"smiles": "CCn1cc(CNCC(c2ccc(C)s2)N2CCOCC2)cn1", "note": "(centres undefined)", "INHIBITION": 65.7}, {"smiles": "CNc1nc(N2CCN(C3CCCCC3)C(CCO)C2)nc2c1CCC2", "note": "(centres undefined)", "INHIBITION": -32.3}]}]}
